Screening data (PubChem BioAssay)
An excerpt weighted towards active compounds, which were near 1.9% of everything screened.
PP1 inh = PP1-alpha (human) inhibition in PP5 counter-screen; P62136; purified PP1alpha, OMFP fluorescence; inhibition, % at 6.7 µM; 320,000 compounds, 0.9% hits; AID 2235;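 active means inhibition above the mean inhibition of all tested compounds plus 3 SD, computed separately for each screening campaign, cut at about 15% in these data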
PP5 primary = inhibitors of human protein phosphatase 5 (PP5). P53041. purified PP5c, OMFP substrate fluorescence. inhibition, % at 6.7 µM. 320,000 compounds, 0.18% hits;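 active means inhibition above the campaign's mean inhibition across all tested compounds plus 3 SD, cut at about 9.5% in these data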;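 further: 0% = DMSO only and 100% = 100 µM cantharidin control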
Cardio protect = myocardial damage modulation in H9c2 cells. H9c2 cardiomyocytes, H2O2 injury protection, ATPLite, 2 h. protection from H2O2 cell death, % at 20 µM. 360,000 compounds, 0.63% hits;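 active means compounds giving at least 50% protection of heart cells from peroxide-induced death in the single-dose screen, raw or plate-pattern-corrected value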;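 further: 0% = DMSO wells with peroxide and 100% = DMSO wells without peroxide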
ATG4B inhibitor = ATG4B (human) cysteine protease inhibition; ATG4B cleavage of LC3-PLA2, NBD-HPC fluorescence, 1 h; inhibition, % at 8.33 µM; 340,000 compounds, 0.51% hits; AID 504462; in the data active means inhibition above about 40%
Target sequence (Q9Y4P1 whole entry, looked up): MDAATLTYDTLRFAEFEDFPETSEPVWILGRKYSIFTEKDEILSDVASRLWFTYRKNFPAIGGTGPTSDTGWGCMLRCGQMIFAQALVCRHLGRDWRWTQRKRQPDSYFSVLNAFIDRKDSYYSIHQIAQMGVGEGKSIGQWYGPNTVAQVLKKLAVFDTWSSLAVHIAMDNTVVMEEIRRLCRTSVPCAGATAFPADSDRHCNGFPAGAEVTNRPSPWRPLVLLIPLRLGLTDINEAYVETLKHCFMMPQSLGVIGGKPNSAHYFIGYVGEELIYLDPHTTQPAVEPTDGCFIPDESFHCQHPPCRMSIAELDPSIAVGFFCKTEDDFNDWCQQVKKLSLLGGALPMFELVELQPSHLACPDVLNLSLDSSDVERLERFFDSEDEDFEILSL
PP1 inh confirm = confirmation of human PP1 phosphatase inhibitors; 1,900 compounds, 52% hits; inhibition, % at 6.7 µM; purified PP1alpha, OMFP substrate fluorescence; AID 2358; shares compounds with PP1 inh;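 active means mean PP1 inhibition above a set limit taken from the earlier primary screen, cut at about 15% in these data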
PP5 counter = PP5 phosphatase inhibition, counter-screen for PP1 inhibitors; 1,900 compounds, 4% hits; AID 2360; shares compounds with PP1 inh; inhibition, % at 6.7 µM; purified PP5c, OMFP fluorescence;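 active means mean PP5 inhibition over triplicate wells above about 9.5% taken from the earlier PP1 screen, limit read from the data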
Starred values were filed as active, the others as inactive; x = no result given.

SMILES	PP1 inh	PP5 primary	Cardio protect	ATG4B inhibitor	PP1 inh confirm	PP5 counter
COc1ccc(-c2c[n+]3c4n2CCCCC4=C(c2ccccc2)C3)cc1	18*	0	-18	-4	-9	-3
CCN1CCN(C(c2ccc(C(F)(F)F)cc2)c2ccc3cccnc3c2O)CC1 (centres undefined)	18*	3	26	2	-6	-1
COc1ccc(NC(=O)C[C@H]2C(=O)N(C3CCCCC3)C[C@@H]2CSC)cc1	x	x	-3	x	x	x
Cc1ccc(C)n1N1C(=O)/C(=C\c2ccc(Cl)cc2)SC1=S	5	1	-32	-1	x	x
CCOC(=O)N1CCN(C(=O)C2CCC(=O)N(CCCc3ccccc3)C2)CC1 (centres undefined)	x	x	2	-1	x	x
c1ccc(CN=C(NCc2ccccc2)NCc2ccccc2)cc1	x	x	-9	6	x	x
COc1ccc2cc(OCC(=O)NNC(=O)Nc3ccc(C(C)=O)cc3)ccc2c1	43*	1	-6	-7	41*	-2
O=C(NCc1ccccc1)NC(=O)c1ccccc1F	-1	3	8	9	x	x
O=C(Nc1nnc(-c2cccs2)o1)c1cccc(C(F)(F)F)c1	20*	3	15	17	18*	1
Cc1nnc2sc(-c3ccc(NC(=O)CSc4ccc(Cl)cc4)cc3)nn12	18*	3	4	6	5	1
Cc1cccc(C)c1Nc1c(-c2ccccn2)nc2ccccn12	28*	2	1	10	5	0
O=C(O)c1cc(-c2ccc(N3CCOCC3)cc2)nn1-c1ccccc1Cl	34*	-2	-6	-9	38*	0
Cc1nn(CC(=O)Nc2ccc3c(c2)nc(CCN2CCCCC2)n3C)c(=O)c2ccccc12	-2	1	-1	-2	x	x
COc1ccc(-c2nn(C)c(=O)c3ccccc23)cc1NC(=O)Cn1nc(-c2ccccc2)c2ccccc2c1=O	24*	3	13	-12	18*	-2
N#Cc1ccc(C(=O)Nc2nnc(-c3cccs3)o2)cc1	4	0	45	13	x	x
CCN(Cc1ccccc1)S(=O)(=O)c1ccc(C(=O)Nc2nnc(C3CC3)o2)cc1	43*	3	45	-4	34*	-4
COc1cc(N=Nc2cccc(S(N)(=O)=O)c2)c2ccccc2c1N	8	6	18	-13	x	x
CCn1c(CC(=O)Nc2ccccc2C)nnc1SCC(=O)NC1CCCC1	6	-3	1	0	x	x
CCc1nnc(NC(=O)c2ccc(S(=O)(=O)N3CCCc4ccccc43)cc2)o1	35*	1	30	-14	28*	2
O=C(N/N=C/c1cc([N+](=O)[O-])ccc1O)c1cccc2cc[nH]c12	29*	1	24	1	20*	-4
CCOC(=O)C1CCN(C(=O)Cn2c(=O)c3cccn3c3cccnc32)CC1	-2	-2	6	-5	x	x
CC1CN(C(=O)CCC(=O)NC2CCCCC2)c2ccccc2S1 (centres undefined)	-4	-1	14	1	x	x
Cc1cc(C)nc(SCC(=O)c2ccc(F)c(C)c2)n1	43*	0	2	0	-3	-4
Cc1nn(-c2ccccc2)c(C)c1/C=N/NC(=O)c1cc(O)cc(O)c1	-2	0	15	-12	x	x
Cc1nnc2ccc(-c3ccc(NS(=O)(=O)c4ccc(Cl)s4)cc3)nn12	-2	1	14	-11	x	x
SMILES	PP1 inh	PP5 primary	Cardio protect	ATG4B inhibitor	PP1 inh confirm	PP5 counter
O=S(=O)(O)c1cccc2c(N=Nc3ccc(O)c4ncccc34)cccc12	47*	1	-11	30	19*	-2
CCc1noc(C)c1C(=O)N(CC)CC(=O)Nc1cc(Cl)ccc1C	-3	-3	9	9	x	x
COc1ccc(NS(=O)(=O)c2ccc(N/N=C(\C)c3ccncc3)c([N+](=O)[O-])c2)cc1	24*	4	-14	23	16*	6
c1cncc(-c2nc(N3CCOCC3)c3c4c(sc3n2)CCC4)c1	2	-1	16	27	x	x
CC(=O)C1=C(O)C(=O)N(c2cc(C(C)(C)C)on2)C1c1ccc(Br)cc1 (centres undefined)	20*	1	-4	-4	22*	-1
CC(=O)Nc1ccc(NC(=O)CSc2nnc(NC(=O)c3ccccc3F)s2)cc1	x	x	-20	x	x	x
COc1ccccc1NC(c1cccnc1)c1ccc2cccnc2c1O (centres undefined)	18*	3	47	-3	19*	-3
Cc1nnc(NC(=O)c2ccc(S(=O)(=O)N(C)Cc3ccccc3)cc2)o1	38*	6	8	-1	30*	3
COc1cc(OC)c(OC)cc1CN1CCN(Cc2cccn2C)CC1	18*	-1	-2	1	4	5
CC1CC(=O)c2c(cc3c(-c4c(O)cc(O)c5c(O)c6c(cc45)OC(C)CC6=O)c(O)cc(O)c3c2O)O1 (centres undefined)	70*	1	-17	11	48*	2
O=C1[C@H]2[C@@H](c3ccccc3)N[C@]3(CCCN(Cc4ccc(F)cc4)C3=O)[C@H]2C(=O)N1Cc1ccccc1	x	x	12	x	x	x
CC1CCCN(S(=O)(=O)c2ccc(C(=O)Nc3nnc(C4CC4)o3)cc2)C1 (centres undefined)	26*	6	10	-6	16*	-2
O=C(C1=C[C@@H]2[C@H]3C(=O)N(c4ccccc4Cl)C(=O)[C@H]3[C@@H](C(=O)c3ccc(Cl)cc3)N2C=C1)c1ccccc1	23*	3	x	x	18*	4
COc1ccc2c(c1)[C@H]1[C@H](CO2)[C@H](c2ccccc2)[C@]2(C)C(=O)N[C@@H](C)C(=O)N12	-5	1	x	x	x	x
CC1(C)CC2CC(C)(CN2C(=O)COC(=O)c2cccnc2Cl)C1 (centres undefined)	x	x	6	2	x	x
CCCSc1nnc(N2C(=O)C(O)=C(C(=O)c3ccco3)C2c2ccccc2F)s1 (centres undefined)	22*	3	1	-3	14	-3
COc1ccc(C2C(Oc3ccccc3)C(=O)N2c2cc(C)ccc2C)cc1OC (centres undefined)	2	2	-2	-4	x	x
COc1cc([N+](=O)[O-])ccc1NC(=O)COC(=O)CCS(=O)(=O)c1ccc(C)cc1	-7	0	-4	-8	x	x
CCN(CC)CCCN(Cc1cc2cc(OC)ccc2[nH]c1=O)C(=O)Nc1ccc(F)cc1	2	3	25	9	x	x
